# Legend:
# Assay in all cases: PBM binding z-score (relative to random genomic background probes); higher = stronger binding; sequences stand for … in GC…GCGATTGACAGCGTAGAATGAAGG
# [1] = test system: PPARg:RXRa DBDmut IVT, anti-RXR (DBD mutation: RXRa K156A/R161A, NR concentration 270 nM, RXRa partner concentration 90 nM)
# Outline: (§1)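 The probes on custom Agilent 4×180K protein-binding microarrays were double-stranded, with 34-nt variable regions bearing direct-repeat seeds, single-nucleotide variants, half-site ablations and random human genomic background sequences. Incubation lasted 1 h with ligand-free nuclear receptor dimers in PBS pH 7.4, 2% milk, 0.02% Triton X-100, 1 mM DTT, 0.2 mg/mL BSA and 0.4 mg/ml salmon testes DNA. Antibodies against each partner (one per run) detected bound dimers, and fluorescence scans were regression-normalized. Binding z-scores take the random background probes as reference.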
# [2] = test system: PPARg:RXRa IVT, anti-PPARg (NR concentration 270 nM, RXRa partner concentration 90 nM)
# Outline: as §1
# [3] = test system: PPARg DBDmut:RXRa IVT, anti-PPARg (DBD mutation: PPARg1 K132A/R137A, NR concentration 270 nM, RXRa partner concentration 90 nM)
# Outline: as §1
# [4] = test system: PPARg DBDmut IVT, anti-PPARg (DBD mutation: PPARg1 K132A/R137A, NR concentration 270 nM)
# Outline: as §1
# [5] = test system: PPARg homodimer (NR concentration 180 nM)
# Outline: as §1
# [6] = test system: PXR:RXRa (NR concentration 270 nM, RXRa partner concentration 90 nM)
# Outline: as §1
# [7] = test system: PXR homodimer (NR concentration 270 nM)
# Outline: as §1
# [8] = test system: RARa:RXR (NR concentration 270 nM, RXRa partner concentration 90 nM)
# Outline: as §1
# [9] = test system: RARa homodimer (NR concentration 270 nM)
# Outline: as §1
# [10] = test system: RARb:RXRa (NR concentration 270 nM, RXRa partner concentration 90 nM)
# Outline: as §1
Sequence,PBM binding z-score [1],PBM binding z-score [2],PBM binding z-score [3],PBM binding z-score [4],PBM binding z-score [5],PBM binding z-score [6],PBM binding z-score [7],PBM binding z-score [8],PBM binding z-score [9],PBM binding z-score [10]
CCGAGCAGGTTATGGGGCATTCAGGCAACGGTGA,0.393,1.05,-0.884,-0.839,0.261,-0.112,-0.362,0.225,-0.391,1.04
ACTCCGAGGACAAAGGTCAGAGCTACGCCAGTGA,1.44,4.05,0.71,-0.0719,6.93,4.53,0.63,5.82,2.61,4.58
ACAGACGGGTGAGTGAAGGTAACTCAGCTGGACG,-0.0722,0.467,2.8e-05,-1.31,0.113,-0.343,-0.231,0.0341,-0.176,0.0932
ACTATTAGTTGAGATGAGGGCAACCGATAGGTTG,0.105,0.33,1.25,0.632,0.972,1.35,0.727,0.676,1.33,1.22
TTTAGCAGGCCAGAGGGTCACTCAAGAGGTACGG,-0.256,1.03,-0.784,-1.27,0.57,1.55,-0.341,2.18,-0.62,2.05
CTACCAAGGTGAACAAGGTCATTGATTACTATTC,3.07,4.07,0.536,0.17,2.29,4.92,6.61,4.44,1.19,3.53
GTTAGCAGGCCATTTGGGTCACTCAATGACGGGC,2.37,2.61,-0.276,-0.494,-0.0267,0.566,0.185,0.925,-0.249,1.52
TGTCGGAGGACACGAAAGGTCAGAGCTCGACATC,-0.0424,1.74,0.729,-0.228,2.53,4.04,0.82,4.12,1.52,4.31
ATCTCTAGGTAGAGATAGTTCAGTGAATGCAAAT,-0.289,0.0847,0.624,0.987,0.293,0.338,0.253,0.641,0.194,0.242
CCAGACCGGTGAAAGGTAACTCAGTCTGGTACGC,-0.315,1.07,-1.56,-0.816,0.901,0.218,-0.239,0.267,-0.377,0.477
CGAAAGAGGGCATGAGTTGATAGCAAATGCCGAT,2.11,1.03,0.384,-0.376,-0.223,0.604,-0.0785,0.777,-0.0626,2.08
TATACAGGTTCAAAGGCCAGAGTACGAATGTCGA,0.255,1.44,0.672,0.97,1.53,2.53,1.35,2.91,1.41,2.2
AGAATGAGGTTATCAAAGATCAGGGAAACGCTTG,2.98,2.51,1.56,0.266,0.544,1.25,0.0151,1.6,0.154,1.33
ATCTCTAGGTAAGACTCAGTTCAGTGAGGAACGC,1.94,1.26,0.558,0.604,0.314,0.836,1.56,0.193,0.359,0.376
TCTATTAGTTGAAAGGCAACCGACGAGTCCGTTT,2.63,0.0769,0.573,-0.131,1.05,0.694,0.704,0.467,1.11,0.44
TCTCGGAGGACACGAAAGGTCAGAGGTCGACATC,1.89,2.44,-0.583,-0.569,2.83,5.34,0.827,6.51,1.05,4.57
GCTATTAGTTGAAAGGGCAAACGAATGATTCTCG,0.582,1.18,0.0539,0.507,1.19,0.938,0.57,1.52,1.28,2.04
CCTATTAGTTGACCATAAGGGCAACCGGAGCTCG,0.164,0.489,-0.0255,0.00899,1.98,0.686,0.931,0.893,2.04,1.72
TCGATTAGGTTACCAATGGGGCATTCAGCTTTCT,2.52,1.4,0.217,0.237,0.366,0.467,-0.59,0.557,-0.505,1.44
TAGCCTAGGTCAGATCGGGTCAGTATACGCTATA,0.599,2.06,-0.409,0.264,0.633,4.16,-0.399,2.21,-0.275,3.55
CTTGCTAGGTCATGGTCAGCTAATCTACAGTATG,4.97,4.72,0.897,0.605,1.37,1.45,-0.306,2.48,0.17,3.66
CAAACTAGGTTACCGGAAGGTCAAAGTCCGCATG,7.31,6.8,1.12,1.42,4.03,4.47,1.65,5.36,1.39,3.9
TCTGCTAGGTCAACGATGGTCAGCAAATCTGCTA,3.85,4.18,0.827,0.166,0.381,1.47,-0.599,2.12,-0.686,4.26
CGTCAAAGTTCAACTTAGGTAACGTAAAGCACGC,-0.00853,2.1,0.537,0.683,4.03,5.5,4.07,4.61,2.1,5.38
